Reference: PubChem BioAssay AID623870 (Broad Institute, 2012)
Screen size: about 390,000 compounds; about 2,600 (0.67%) were called active. The sample holds actives, similar compounds and a random draw of the others, so the mix is not that of the screen.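 The calls were made as follows: active = mean inhibition of replicates at least 50% and at least half of replicates each reaching 50%; inconclusive = half or more replicates reach 50% but mean below 50%; inactive = the rest.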

The compounds below were run against Transforming acidic coiled-coil-containing protein 3 (Homo sapiens) (UniProt Q9Y6A5) (assay: inhibitors of ARNT PAS-B binding to TACC3 – biochemical, AlphaScreen, single concentration, primary screen (AID 623870;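 also: 0% = complete ARNT plus TACC3 wells and 100% = ARNT alone without TACC3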)). Conditions: AlphaScreen His-ARNT PAS-B/GST-TACC3 binding, luminescence; at 9.99 µM; stronger effect = higher value; TACC3 fragment carries E629A point mutation.

Row | SMILES | inhibition
1 | CCC(=O)N(C)C[C@H]1Oc2cc(-c3ccccc3F)ccc2S(=O)(=O)N([C@H](C)CO)C[C@@H]1C | -1.89% (inactive)
2 | COc1ccc(CNC(=O)COc2cccnc2[N+](=O)[O-])cc1 | -14.8% (inactive)
3 | C[C@@H]1CCCCO[C@H](CN(C)C(=O)Nc2cccc3ccccc23)[C@H](C)CN([C@@H](C)CO)C(=O)c2cc(NC(=O)CCCN(C)C)ccc2O1 | 14.2% (inactive)
4 | Cc1cc(C(=O)Nc2ccc3c(c2)C(=O)N(C)[C@@H]2CC[C@@H](CC(=O)NC4CCCC4)O[C@@H]2CO3)no1 | -5.47% (inactive)
5 | O=C(NNc1nc(N2CCCC2)nc(N2CCCC2)n1)c1ccccc1 | -2.38% (inactive)
6 | COc1ccccc1-c1cn(CC[C@@H]2CC[C@@H](NC(=O)c3ccccc3F)[C@H](CO)O2)nn1 | 1.05% (inactive)
7 | Cc1nn(C)cc1/C=C1\CCC/C(=C\c2cn(C)nc2C)C1=O | 2.65% (inactive)
8 | CCCc1cc(=O)oc2c(C)c(O)c(CN3CCCCC3)cc12 | 0.049% (inactive)
9 | C[C@H](CO)N1C[C@H](C)[C@H](CN(C)C(=O)NC2CCCCC2)Oc2c(NC(=O)C3CC3)cccc2C1=O | -12.2% (inactive)
10 | Cc1coc2c1c(C)cc1oc(=O)c(CC(=O)NCC(=O)N[C@H](C(=O)O)C(C)C)c(C)c12 | 2.88% (inactive)
11 | Cn1c(=NC(=O)c2ccc3c(c2)OCCO3)sc2cc(S(C)(=O)=O)ccc21 | -1.86% (inactive)
12 | COc1ccccc1NC1=NC(c2ccc(Cl)cc2)N=C(N)N1 (stereo unspecified) | -1.44% (inactive)
13 | C=CCOc1ccc(/C=N/NC(=O)C(C)Sc2ccccn2)cc1OCC (stereo unspecified) | 14.2% (inactive)
14 | CO[C@@H]1CC[C@@H]2CCOc3ccc(C#N)cc3C(=O)N(C)C[C@@H](C)C(=O)N(C)C[C@@H]1O2 | -7.05% (inactive)
15 | Cc1ccc(OS(=O)Nc2cccc3nccnc23)cc1 (stereo unspecified) | 69.3% (active)
16 | C[C@@H]1CN([C@@H](C)CO)C(=O)c2cc(NC(=O)CCCN(C)C)ccc2O[C@@H](C)CCCCO[C@H]1CN(C)C(=O)Nc1cccc2ccccc12 | 39.5% (active)
17 | c1ccc(-c2noc(-c3cccs3)n2)nc1 | 48.9% (active)
18 | Cc1c(NC(=O)CN2C(=O)C(=O)N(Cc3ccccc3)C2=O)c(=O)n(-c2ccccc2)n1C | 0.167% (inactive)
19 | CN(C)Cc1cn(CC[C@H]2CC[C@@H](NS(=O)(=O)c3ccccc3)[C@H](CO)O2)nn1 | -3.27% (inactive)
20 | CN1c2ccc(C=O)c3c(C=O)ccc(c23)N(C)C1(C)C | 13.9% (active)
21 | O=C(NCCCn1ccnc1)c1cc(Br)c(Br)s1 | 15.4% (inactive)
22 | COC(=O)[C@@H]1[C@@H](CO)[C@@H]2Cn3c(ccc(C4=CCCC4)c3=O)[C@@H]2N1Cc1cncnc1 | -4.04% (inactive)
23 | O=C(NCCCn1ccnc1)c1cc2c(s1)CCCC2 | 49.3% (active)
24 | CCCNC(=O)N1C[C@@H](O)COC[C@H]2O[C@H](CC(=O)NCCCN3CCOCC3)CC[C@@H]21 | -6.54% (inactive)

Row | SMILES | inhibition
25 | CC(C)c1ccc(Cc2nnc(NCCCO)[nH]c2=O)cc1 | -6.28% (inactive)
26 | Oc1ccc(Br)cc1/C=N/Nc1ccccn1 | 44.2% (active)
27 | Fc1ccccc1/C=N/Nc1cc(N2CCCCC2)ncn1 | 22.7% (inactive)
28 | O=S(=O)(c1ccc(F)cc1)N1CCCCN2[C@H](CO)[C@@H](c3ccc(C#CC4CCCC4)cc3)[C@H]2C1 | 5.01% (inactive)
29 | CCOc1cccc(/C=N/N2C(=O)CSC2=S)c1O | 59.8% (active)
30 | CC(C)NC(=O)N(C)C[C@H]1OCCCC[C@H](C)Oc2ccc(NC(=O)CCCN(C)C)cc2C(=O)N([C@@H](C)CO)C[C@H]1C | -0.512% (inactive)
31 | Cc1ccc(S(=O)(=O)N2C[C@@H](O)COC[C@@H]3O[C@@H](CC(=O)N[C@H]4CCN(Cc5ccccc5)C4)CC[C@H]32)cc1 | -6.23% (inactive)
32 | CNC[C@H]1Oc2cc(C#Cc3ccccn3)ccc2S(=O)(=O)N([C@H](C)CO)C[C@@H]1C | 47.7% (active)
33 | CNC[C@@H]1OCCCC[C@H](C)Oc2ccc(NS(=O)(=O)c3ccc(F)cc3)cc2C(=O)N([C@@H](C)CO)C[C@@H]1C | -1.03% (inactive)
34 | COc1cc(Cl)cc(C2NC(=O)NC(C)=C2C(=O)NCc2ccccc2)c1O (stereo unspecified) | -0.141% (inactive)
35 | c1ccc(-c2cn3c(n2)CCc2ccc4cccnc4c2-3)cc1 | 64.1% (active)
36 | O=C(COC(=O)CSc1nnc(-c2ccc(Cl)cc2)o1)Nc1cc(Cl)cc(Cl)c1 | 2.05% (inactive)
37 | COCC(=O)N1C[C@H]2[C@@H](c3ccccc31)[C@@H](CO)N2Cc1ccccc1 | 4.41% (inactive)
38 | CN(C)c1ccc2c(c1)[C@H]1C[C@H](CC(=O)O)O[C@H](CO)[C@H]1O2 | 22.1% (inactive)
39 | CNC[C@@H]1OCCCC[C@H](C)Oc2ccc(NC(=O)Nc3ccc(OC)cc3)cc2C(=O)N([C@H](C)CO)C[C@@H]1C | -2.24% (inactive)
40 | O=C(C[C@H]1C[C@@H]2c3cc(NC(=O)C4CCOCC4)ccc3O[C@@H]2[C@H](CO)O1)NCC1CC1 | -7.92% (inactive)
41 | O=C(NC[C@@H]1[C@@H](c2ccccc2)[C@@H](CO)N1Cc1ccccn1)C1CCC1 | 23.8% (active)
42 | O=C(Nc1nnc(C2=COCCO2)o1)c1ccc([N+](=O)[O-])s1 | 32.6% (inactive)
43 | CCC(=O)N(C)C[C@H]1Oc2cc(C#CCOC)ccc2S(=O)(=O)N([C@H](C)CO)C[C@H]1C | 1.93% (inactive)
44 | O=c1/c(=C/c2ccc(CNS(=O)(=O)c3ccccc3)o2)sc2n1CCN=2 | 40.1% (inactive)
45 | CCOc1cc(N2CCOCC2)c(OCC)cc1NC(=O)COc1cccc2cccnc12 | 59.4% (active)
46 | CNC[C@@H]1Oc2ccc(NC(=O)CCC(F)(F)F)cc2C(=O)N([C@@H](C)CO)C[C@@H]1C | -4.46% (inactive)
47 | C#CCOCCOCCOCCNc1nc(N2CCN(C(=O)[C@H](CCCCN)n3cc([C@@H](N)C(C)CC)nn3)CC2)nc(N2CCN(C(=O)[C@H](Cc3ccc(O)cc3)n3cc([C@@H](N)C(C)CC)nn3)CC2)n1 (stereo partly specified) | 45.7% (active)
48 | COc1cccc(N(CC(=O)N2CCc3ccccc3C2)S(C)(=O)=O)c1 | 1.07% (inactive)

Row | SMILES | inhibition
49 | CCc1cccc(NC(=O)COC(=O)c2cc(=O)c3ccccc3o2)c1 | -1.51% (inactive)
50 | Cc1noc(C)c1S(=O)(=O)N(C)C[C@@H]1OCCCC[C@H](C)Oc2ccc(NC(=O)Nc3ccc4c(c3)OCO4)cc2C(=O)N([C@H](C)CO)C[C@H]1C | -0.948% (inactive)
51 | C[C@@H]1CN([C@H](C)CO)S(=O)(=O)c2ccc(-c3ccncc3)cc2O[C@@H]1CN(C)C(=O)CN(C)C | 12% (inactive)
52 | COc1ccccc1NC(=O)N(C)C[C@@H]1Oc2ncc(C#CCC(C)C)cc2C(=O)N([C@@H](C)CO)C[C@@H]1C | -5.04% (inactive)
53 | C[C@H](CO)N1C[C@H](C)[C@H](CN(C)C(=O)Nc2cccc3ccccc23)Oc2ccc(NS(C)(=O)=O)cc2C1=O | -5.79% (inactive)
54 | O=C(C[C@H]1CC[C@@H](NC(=O)Cc2cccnc2)[C@H](CO)O1)Nc1ccc(-c2ccccc2)cc1 | -7.46% (inactive)
55 | Cc1noc(C)c1NC(=O)Nc1ccc2c(c1)C(=O)N([C@@H](C)CO)C[C@H](C)[C@H](CN(C)S(=O)(=O)c1cn(C)cn1)OCCCC[C@@H](C)O2 | -9.38% (inactive)
56 | NS(=O)(=O)c1ccc(CNC(=O)c2cnccn2)cc1 | 6.45% (inactive)
57 | C[C@@H]1CN([C@H](C)CO)C(=O)c2cc(NS(=O)(=O)c3ccccc3)ccc2O[C@H]1CN(C)S(=O)(=O)c1cccs1 | 0.265% (inactive)
58 | CCN1CCN(C(c2cccnc2)c2cc(Cl)c3cccnc3c2O)CC1 (stereo unspecified) | 55.4% (active)
59 | Cc1ccc(Oc2ccc3c(c2)C(=O)N(c2cccc4cccnc24)C3=O)cc1 | 1.71% (inactive)
60 | Cc1ccc(NC(=O)C2CC2c2ccccc2)cc1 (stereo unspecified) | -4.03% (inactive)
61 | COc1cc(C2c3cc4c(cc3C(O)C3COC(=O)C23)OCO4)cc(OC)c1OC (stereo unspecified) | -5.89% (inactive)
62 | CCOc1ncccc1C(=O)NCCc1ccc(OC)cc1 | 3.87% (inactive)
63 | O=C1c2ccccc2-c2ncnc3c(N4CCOCC4)cc(N4CCOCC4)c1c23 | 11.8% (inactive)
64 | C[C@H]1CN([C@@H](C)CO)C(=O)Cc2cc(NC(=O)Nc3cccc4ccccc34)ccc2O[C@@H]1CN(C)C | -6.19% (inactive)
65 | Oc1cccc(/C=N/Nc2ccc(Cl)nn2)c1O | 53.7% (active)
66 | O=C1CSC(=S)N1/N=C/c1ccc(O)c([N+](=O)[O-])c1 | 12.1% (inactive)
67 | COc1cc(SC#N)ccc1N=Cc1c(C)[nH]n(-c2ccc(C)cc2)c1=O | 2.45% (inactive)
68 | C[C@@H]1CN([C@@H](C)CO)C(=O)c2cc(NC(=O)Cc3ccccc3)ccc2O[C@@H](C)CCCCO[C@H]1CN(C)C(=O)Cc1ccccc1 | -2.35% (inactive)
69 | Cc1nnc(N/N=C/c2ccccn2)[nH]c1=O | 61.4% (active)
70 | C[C@@H]1CN([C@H](C)CO)C(=O)c2ccccc2-c2ccccc2CO[C@@H]1CN(C)S(=O)(=O)CC(F)(F)F | -0.141% (inactive)
71 | CCN(CC)c1ccc(/C=N/NC(=O)c2cnccn2)c(O)c1 | 53.5% (active)
